Compounds without any hit were thinned out: in the full panel of roughly 79,000, 15% have a hit. Unmarked numbers belong to inactive results. Activity calls are given as the source filed them. Cut-off read from the data, not from the text of the source: active = growth inhibition above about 70%; inactive = the rest.
Assay: NCI Yeast Anticancer Drug Screen. Data for the wt2 strain (AID 169);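 note: 0% = growth of vehicle-treated yeast cultures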
Conditions: S. cerevisiae wt2 strain growth inhibition, hits give high values
Protocol: Growth inhibition of yeast strains with defined genetic alterations is measured as a screen for potential anti-cancer activity. Selected strains with alterations in DNA damage repair or cell cycle control were exposed to compounds and growth inhibition was measured relative to vehicle treated controls. The strain used in this assay is wt2

SMILES	growth inhibition (at 1.2 µM) [%]	growth inhibition (at 3.7 µM)	growth inhibition (at 11.0 µM)	growth inhibition (at 33.0 µM)	growth inhibition (at 100.0 µM)
O=[N+]([O-])c1cc(S(=O)(=O)Nc2ccccc2)ccc1Cl	-26	-6%	4%	90% (active)	99% (active)
CCN(CC)CC(O)C1CCC(c2ccccc2)CC1 (stereo not given)	3	9%	16%	45%	83% (active)
O=C(/C=C/c1cccc(Br)c1)c1ccc(Cl)cc1	-31	-28%	-19%	20%	72% (active)
COc1ccc2c(c1)[nH]c1c(/C=C/c3ccccc3)nccc12	-36	-29%	-30%	68%	97% (active)
N#C/C(=C1C=C(Br)/C(=N\O)C=C\1Cl)c1cccc2ccccc12	0	7%	87% (active)	90% (active)	97% (active)
O=S(=O)(c1cc(Cl)ccc1O)c1cc(Cl)ccc1O	7	85% (active)	97% (active)	99% (active)	100% (active)
COC(=O)c1cccc(C)c1C(=O)c1c(C)cc(C)cc1C	-3	-3%	-4%	9%	50%
O=C(Nc1ccc2c(c1)Cc1c-2ccc([N+](=O)[O-])c1F)C(F)(F)F	2	0%	2%	2%	0%

Reference: PubChem BioAssay (NCI)
